The source made the active and inactive calls.
Assay: probe aXIP binding to arrayed compounds – biochemical, NeuroSMM set, 635/667 nm fluorescence, primary screen (AID 1119);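 further: probe is the protein aXip251-270 applied at 1 µg/mL to compound-printed slides; binding of probe to printed compounds measured as 667 nm fluorescence plus signal to noise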
Settings: small-molecule microarray, higher = more signal, called active from +8 up or from −8 down

Composite Z-score, inactive:
COc1ccc([C@H]2OC[C@@H]3C[C@@H](Cc4ccccc4)C(=O)N32)cc1 0.584
COCCCNC(=O)[C@@H]1c2ccccc2C(=O)N(Cc2ccccc2Cl)[C@H]1c1ccc(CO)cc1 -0.129
O=C1C2C=CC(C(O)c3cccc4ccccc34)N(Nc3ccccc3F)C2C(=O)N1c1ccccc1 (stereo not given) 0.791
COC(=O)[C@@]1(CCS(=O)(=O)c2ccccc2)N=C(c2ccc(OCCCO)cc2)O[C@H]1c1ccccc1CN=[N+]=[N-] 0.559
C=C[C@H](OC)[C@@H](OC(=O)Nc1ccc(OC)cc1)c1ccc(O)c(F)c1 0.111
C=CCC(OC(C)=O)[C@@H]1[C@@H](N(Cc2ccc(-c3ccccc3)cc2)C(=O)c2cccc3ccccc23)c2cc(OCCCO)ccc2N1C(=O)c1ccc(-c2ccccc2)cc1 (stereo not given in full) 0.45
C=CCOC(=O)[C@H]1[C@@H]2C(=O)O[C@@H](c3ccccc3)[C@@H](c3ccccc3)N2[C@@H](c2ccc(OCCOC(=O)[C@H]3C[C@H]4C(=O)N[C@@H](CCCC[N+](C)(C)C)C(=O)N4[C@H]3c3ccc(O)cc3)cc2)[C@]12C(=O)Nc1ccc(I)cc12 1.88
COC(=O)[C@@]1(Cc2ccc(OC)cc2)[C@@H]2C(=CC(=O)[C@H]2CC(=O)C(=O)N2CCCC2)CN1C(=O)c1ccccc1 -0.0056
C[C@H]1NC(=O)[C@@]23C(=O)N[C@@H](Cc4ccccc4)C2[C@H](C)[C@@]2(C)O[C@H]2C3/C=C/C/C=C\CNC(=O)[C@@H]2CCCN2C1=O (stereo not given in full) 0.542
O=C(OCc1ccccc1)C1=CCC2c3[nH]c4ccccc4c3C(=O)C1N2S(=O)(=O)c1ccccc1[N+](=O)[O-] (stereo not given) 0.0421
COC(=O)[C@@]1(Cc2ccc(OC)cc2)[C@H]2c3cc(C(=O)N4CCCC4)n(Cc4ccc(C)c(F)c4F)c3C[C@H]2CN1C(=O)c1ccccc1 -0.572
C=CCOC(=O)[C@H]1[C@@H]2C(=O)O[C@@H](c3ccccc3)[C@@H](c3ccccc3)N2[C@@H](c2ccc(OCCOC(=O)[C@H]3C[C@H]4C(=O)N[C@@H](CCCCNC(C)=O)C(=O)N4[C@H]3c3cccc(OCCO)c3)cc2)[C@]12C(=O)Nc1ccccc12 0.93
CC(C)c1ccc(NN2C(C(O)c3ccc(B(O)O)cc3)C=CC3C(=O)N(c4ccccc4)C(=O)C32)cc1 (stereo not given) -0.852
CCCC=C(CCC)[C@@H](NC(=O)c1cccs1)c1ccc(C(F)(F)F)cc1 0.23
COc1ccc(C#Cc2ccc3c(c2)[C@]2(C(=O)N3)[C@H](C(=O)Nc3nc4ccccc4s3)[C@H]3C(=O)O[C@H](c4ccccc4)[C@H](c4ccccc4)N3[C@@H]2c2ccc(O)cc2)cc1 0.257
CCCCCCc1nc(-c2cc(C)c(OC)c(C)c2)cc2c1[Si](C(C)C)(C(C)C)OC2 0.244
COCCOC(=O)N1C(=O)[C@@]2(c3cc(C#Cc4ccc(OC)cc4)ccc31)[C@H](c1ccccc1OCCO)N1[C@H](c3ccccc3)[C@H](c3ccccc3)OC(=O)[C@H]1[C@@H]2C(=O)NC[C@H](O)c1ccccc1 -0.112
COC(=O)C(CC#Cc1ccc2c(c1)[C@]1(C(=O)N2)[C@H](c2ccc(OCCO)cc2)N2[C@H](c3ccccc3)[C@H](c3ccccc3)OC(=O)[C@H]2[C@@H]1C(=O)N1CCc2cc(OC)c(OC)cc2C1)C(=O)OC -0.527
COCCOC(=O)N1C(=O)[C@@]2(c3cc(C#CCC(C(=O)OC)C(=O)OC)ccc31)[C@H](c1ccccc1OCCO)N1[C@H](c3ccccc3)[C@H](c3ccccc3)OC(=O)[C@H]1[C@@H]2C(=O)N1CCN(c2ncccn2)CC1 0.347
O=C(c1ccccc1)N1C(=O)[C@]2(COC(c3ccc(OCCCO)cc3)=N2)Cc2ccccc21 3.03
COc1ccc([Si](C)(C)[C@@H]2[C@@H](CCO)O[C@]3(C(=O)N(Cc4ccc(N(C=O)c5ccccc5)cc4)c4ccccc43)[C@H]2C)cc1 -0.119
O=C1c2ccccc2[C@](Cc2ccccc2I)(C(=O)NCC(F)(F)F)[C@H](c2ccc(CO)cc2)N1Cc1ccccc1Cl -0.228
COCCOC(=O)N1C(=O)[C@@]2(c3cc(C#CCCO)ccc31)[C@H](C(N)=O)[C@H]1C(=O)O[C@H](c3ccccc3)[C@H](c3ccccc3)N1[C@@H]2c1ccc(O)cc1 -0.516
C=C(CCCC)/C(=C/C[C@@H](OC(=O)c1ccncc1)c1ccc(OCCO)cc1)c1cc(C(=O)OC)ccc1OC -0.367
C=CCN1C(=O)[C@]2(O[C@H](CCn3cc([C@H](O)c4ccccc4)nn3)[C@@H]([Si](C)(C)c3ccc(OC)cc3)[C@@H]2C)c2ccccc21 0.0503
[N-]=[N+]=NCc1ccccc1[C@@H]1OC(c2ccc(OCCCO)cc2)=N[C@]1(Cc1ccccc1)C(=O)NCC(O)CO (stereo not given in full) 1.57
COc1cc2c(cc1OC)CN(C(=O)[C@H]1[C@@H]3C(=O)O[C@@H](c4ccccc4)[C@@H](c4ccccc4)N3[C@@H](c3ccc(O)cc3)[C@]13C(=O)Nc1ccc(C#CCCO)cc13)CC2 0.274
C=CCNC(=O)[C@@H]1[C@H]2C(=O)O[C@H](c3ccccc3)[C@H](c3ccccc3)N2[C@H](c2ccccc2OCCO)[C@@]12C(=O)N(C(=O)OCCOC)c1ccccc12 0.318
CC1(C)[C@@H]2CC(C(O)C3C=CC4C(=O)N(c5ccccc5)C(=O)C4N3Nc3ccc([N+](=O)[O-])cc3)=C[C@H]1C2 (stereo not given in full) 0.131
C=CCNC(=O)[C@H]1[C@@H]2C(=O)O[C@@H](c3ccccc3)[C@@H](c3ccccc3)N2[C@@H](c2ccccc2OCCO)[C@]12C(=O)Nc1ccc(C#CCC(C(=O)OC)C(=O)OC)cc12 1.15
O=C1C2C=CC(C(O)c3cc(C(F)(F)F)cc(C(F)(F)F)c3)N(n3cnnc3)C2C(=O)N1Cc1ccccc1 (stereo not given) -0.0461
COc1cc(NN2C(C(O)c3ccco3)C=CC3C(=O)N(c4ccccc4)C(=O)C32)cc(OC)c1OC (stereo not given) 0.32
CN(C)CCCCCCNC(=O)[C@@H]1C[C@@H]2C(=O)N[C@@H](Cc3ccccc3)C(=O)N2[C@@H]1c1ccc(O)cc1 0.675
CC(C)NC(=O)[C@@]1(c2ccc([N+](=O)[O-])cc2)CC(=O)N(C2CCCCC2)[C@@H]1c1ccc(CO)cc1I 0.691
C=CC[C@]1(C(=O)NCc2ccccc2)N=C(c2ccc(OCCCO)cc2)O[C@H]1c1ccccc1N=[N+]=[N-] 1.39
